What was measured:
[1] = target: Tyrosine-protein kinase SYK (Homo sapiens) (UniProt P43405); details: at 1 µM
[2] = target: T1, Tyrosine-protein kinase Tec (Homo sapiens) (UniProt P42680); details: at 0.1 µM
T1 sequence (whole entry): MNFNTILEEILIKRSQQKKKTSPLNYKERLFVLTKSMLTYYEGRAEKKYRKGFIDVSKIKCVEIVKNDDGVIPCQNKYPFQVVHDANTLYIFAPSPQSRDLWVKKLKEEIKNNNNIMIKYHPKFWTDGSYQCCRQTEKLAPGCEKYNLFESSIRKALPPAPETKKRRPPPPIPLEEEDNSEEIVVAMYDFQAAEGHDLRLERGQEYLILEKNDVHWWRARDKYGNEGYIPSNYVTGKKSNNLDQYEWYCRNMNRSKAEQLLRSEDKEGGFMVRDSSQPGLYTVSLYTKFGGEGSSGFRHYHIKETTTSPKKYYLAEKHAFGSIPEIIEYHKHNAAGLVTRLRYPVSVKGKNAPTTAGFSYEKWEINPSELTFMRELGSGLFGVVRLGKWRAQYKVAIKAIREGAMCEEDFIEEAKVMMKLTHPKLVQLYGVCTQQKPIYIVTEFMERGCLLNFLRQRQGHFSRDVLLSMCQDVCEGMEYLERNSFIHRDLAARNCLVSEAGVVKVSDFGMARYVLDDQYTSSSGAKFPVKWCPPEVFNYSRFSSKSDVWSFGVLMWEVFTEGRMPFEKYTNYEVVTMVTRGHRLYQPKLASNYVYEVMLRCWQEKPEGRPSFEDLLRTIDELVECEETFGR

[3] = target: T1, Tyrosine-protein kinase Tec (Homo sapiens); details: at 1 µM
[4] = target: Angiopoietin-1 receptor (Homo sapiens) (UniProt Q02763); details: at 0.1 µM
Chain of Angiopoietin-1 receptor (Homo sapiens) (Q02763 whole entry): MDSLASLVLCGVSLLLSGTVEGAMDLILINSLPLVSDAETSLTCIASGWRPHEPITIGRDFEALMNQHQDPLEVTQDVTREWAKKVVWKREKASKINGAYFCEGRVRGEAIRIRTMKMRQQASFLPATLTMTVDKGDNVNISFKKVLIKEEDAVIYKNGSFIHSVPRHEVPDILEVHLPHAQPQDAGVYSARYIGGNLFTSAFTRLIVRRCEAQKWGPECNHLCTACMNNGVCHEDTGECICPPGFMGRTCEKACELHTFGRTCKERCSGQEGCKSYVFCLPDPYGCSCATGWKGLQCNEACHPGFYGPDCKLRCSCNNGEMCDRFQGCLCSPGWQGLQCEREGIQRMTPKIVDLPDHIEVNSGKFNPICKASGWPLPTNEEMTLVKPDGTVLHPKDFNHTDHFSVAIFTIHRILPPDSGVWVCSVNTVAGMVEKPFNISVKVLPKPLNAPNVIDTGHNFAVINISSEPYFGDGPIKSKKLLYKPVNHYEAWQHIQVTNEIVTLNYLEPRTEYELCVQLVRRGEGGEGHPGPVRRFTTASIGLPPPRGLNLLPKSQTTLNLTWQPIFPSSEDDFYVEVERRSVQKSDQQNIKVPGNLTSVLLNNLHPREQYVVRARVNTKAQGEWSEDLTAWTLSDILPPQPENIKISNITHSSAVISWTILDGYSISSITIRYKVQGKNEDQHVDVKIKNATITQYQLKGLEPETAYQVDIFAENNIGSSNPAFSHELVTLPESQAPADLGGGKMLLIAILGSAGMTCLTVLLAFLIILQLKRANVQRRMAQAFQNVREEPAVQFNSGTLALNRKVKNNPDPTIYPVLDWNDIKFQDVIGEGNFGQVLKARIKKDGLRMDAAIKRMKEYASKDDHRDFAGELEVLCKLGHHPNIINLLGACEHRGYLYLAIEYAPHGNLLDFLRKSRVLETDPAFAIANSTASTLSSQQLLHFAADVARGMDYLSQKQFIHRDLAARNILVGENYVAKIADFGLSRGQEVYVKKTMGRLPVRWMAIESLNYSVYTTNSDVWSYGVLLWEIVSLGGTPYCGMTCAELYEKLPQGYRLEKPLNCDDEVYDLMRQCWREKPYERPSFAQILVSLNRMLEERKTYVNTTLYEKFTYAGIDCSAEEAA

[5] = target: Angiopoietin-1 receptor (Homo sapiens) (UniProt Q02763); details: at 1 µM
[6] = target: T2, Non-receptor tyrosine-protein kinase TNK1 (Homo sapiens) (UniProt Q13470); details: at 0.1 µM
T2 sequence (whole entry): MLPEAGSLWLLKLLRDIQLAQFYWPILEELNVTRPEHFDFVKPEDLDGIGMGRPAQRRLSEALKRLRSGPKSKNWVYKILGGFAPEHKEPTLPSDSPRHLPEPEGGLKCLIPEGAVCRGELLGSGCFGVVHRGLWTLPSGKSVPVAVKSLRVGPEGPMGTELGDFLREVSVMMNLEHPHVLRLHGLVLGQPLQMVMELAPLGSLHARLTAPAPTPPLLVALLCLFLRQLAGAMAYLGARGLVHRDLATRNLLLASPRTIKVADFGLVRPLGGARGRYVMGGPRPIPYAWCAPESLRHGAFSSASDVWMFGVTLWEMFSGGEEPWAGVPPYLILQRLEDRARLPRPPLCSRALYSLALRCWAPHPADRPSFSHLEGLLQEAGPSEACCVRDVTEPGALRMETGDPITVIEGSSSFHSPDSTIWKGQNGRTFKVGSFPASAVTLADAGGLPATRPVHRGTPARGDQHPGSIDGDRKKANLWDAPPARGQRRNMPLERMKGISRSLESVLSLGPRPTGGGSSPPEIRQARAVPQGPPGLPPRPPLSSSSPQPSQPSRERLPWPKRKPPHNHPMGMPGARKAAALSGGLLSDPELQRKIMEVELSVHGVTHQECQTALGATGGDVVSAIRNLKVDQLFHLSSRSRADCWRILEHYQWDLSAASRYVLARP

[7] = target: T2, Non-receptor tyrosine-protein kinase TNK1 (Homo sapiens); details: at 1 µM
[8] = target: Activated CDC42 kinase 1 (Homo sapiens) (UniProt Q07912); details: at 0.1 µM
Chain of Activated CDC42 kinase 1 (Homo sapiens) (Q07912 whole entry, looked up): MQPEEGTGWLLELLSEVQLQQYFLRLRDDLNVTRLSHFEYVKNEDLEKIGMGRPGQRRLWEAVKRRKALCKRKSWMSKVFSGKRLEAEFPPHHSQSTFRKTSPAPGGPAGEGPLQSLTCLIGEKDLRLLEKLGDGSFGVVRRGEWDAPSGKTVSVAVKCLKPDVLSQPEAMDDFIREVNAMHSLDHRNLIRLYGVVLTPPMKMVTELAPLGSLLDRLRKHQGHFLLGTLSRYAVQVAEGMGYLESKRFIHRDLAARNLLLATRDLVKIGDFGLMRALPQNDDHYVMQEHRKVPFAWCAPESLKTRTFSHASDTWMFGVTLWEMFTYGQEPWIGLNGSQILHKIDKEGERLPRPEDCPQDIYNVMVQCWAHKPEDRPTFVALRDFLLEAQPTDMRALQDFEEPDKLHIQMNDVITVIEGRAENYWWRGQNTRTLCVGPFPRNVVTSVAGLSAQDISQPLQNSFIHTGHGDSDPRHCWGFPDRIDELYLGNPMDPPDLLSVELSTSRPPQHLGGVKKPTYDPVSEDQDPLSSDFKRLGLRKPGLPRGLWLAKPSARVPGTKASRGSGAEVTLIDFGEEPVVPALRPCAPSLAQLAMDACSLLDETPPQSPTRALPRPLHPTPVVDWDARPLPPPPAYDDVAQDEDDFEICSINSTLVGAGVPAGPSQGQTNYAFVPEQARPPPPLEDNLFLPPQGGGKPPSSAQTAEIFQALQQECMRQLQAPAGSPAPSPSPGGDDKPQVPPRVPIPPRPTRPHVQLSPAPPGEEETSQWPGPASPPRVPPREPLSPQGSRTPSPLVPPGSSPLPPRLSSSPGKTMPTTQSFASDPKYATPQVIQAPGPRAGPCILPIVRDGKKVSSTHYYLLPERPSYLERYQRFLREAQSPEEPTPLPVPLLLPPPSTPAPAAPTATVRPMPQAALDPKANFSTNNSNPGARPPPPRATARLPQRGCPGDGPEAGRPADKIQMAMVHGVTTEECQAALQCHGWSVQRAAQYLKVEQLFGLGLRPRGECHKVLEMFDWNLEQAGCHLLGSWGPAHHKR

[9] = target: Activated CDC42 kinase 1 (Homo sapiens) (UniProt Q07912); details: at 1 µM
[10] = target: High affinity nerve growth factor receptor (Homo sapiens) (UniProt P04629); details: at 0.1 µM;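 note: each value is a mean of replicate percent inhibition readings against TRKA kinase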
Chain of High affinity nerve growth factor receptor (Homo sapiens) (P04629 33-796 limits assumed): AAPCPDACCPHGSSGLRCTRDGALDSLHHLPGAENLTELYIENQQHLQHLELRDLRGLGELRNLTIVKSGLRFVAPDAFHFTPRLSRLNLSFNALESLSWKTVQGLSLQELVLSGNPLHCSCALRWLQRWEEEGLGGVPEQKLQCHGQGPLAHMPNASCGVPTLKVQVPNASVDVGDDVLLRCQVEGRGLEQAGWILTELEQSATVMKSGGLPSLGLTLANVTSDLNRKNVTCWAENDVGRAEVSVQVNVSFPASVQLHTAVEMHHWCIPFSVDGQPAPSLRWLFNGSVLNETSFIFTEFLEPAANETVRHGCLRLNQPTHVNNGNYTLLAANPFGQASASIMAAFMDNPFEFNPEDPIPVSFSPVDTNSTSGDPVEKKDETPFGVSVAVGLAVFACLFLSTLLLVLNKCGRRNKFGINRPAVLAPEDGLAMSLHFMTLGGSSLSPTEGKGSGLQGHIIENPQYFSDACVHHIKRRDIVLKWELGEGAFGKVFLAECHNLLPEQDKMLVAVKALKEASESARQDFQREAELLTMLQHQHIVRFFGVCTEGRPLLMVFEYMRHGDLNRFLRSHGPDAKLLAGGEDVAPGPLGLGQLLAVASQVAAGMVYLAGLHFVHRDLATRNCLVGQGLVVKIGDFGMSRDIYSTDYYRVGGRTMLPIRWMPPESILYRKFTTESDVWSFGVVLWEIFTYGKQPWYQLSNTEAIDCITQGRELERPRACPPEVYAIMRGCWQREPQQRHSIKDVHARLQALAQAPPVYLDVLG

Structure (SMILES) | inhibition [1] | inhibition [2] | inhibition [3] | inhibition [4] | inhibition [5] | inhibition [6] | inhibition [7] | inhibition [8] | inhibition [9] | inhibition [10]
COc1cc(N2CCN(C(C)C)CC2)ccc1Nc1nc(Nc2ccc(F)cc2C(N)=O)c2cc[nH]c2n1 | 35.9% | 6.32% | 3.59% | 4.35% | 3.7% | 34.7% | 74.1% | 10.8% | 61.7% | -1.19%
c1ccc(-c2nc3n(c2-c2ccc4c(c2)OCO4)CCC3)nc1 | 2.09% | 1.69% | 0.69% | -0.12% | 1.12% | 0.76% | 0.08% | 0.05% | 0.93% | 1.9%
N#Cc1c(NC(=O)c2ccc(F)cc2)sc2c1CCCC2 | -0.64% | 1.75% | 1.25% | 1.49% | 2.44% | -1.86% | 2.53% | 0.23% | 0.89% | 0.08%
CCn1c(-c2nonc2N)nc2c(C#CC(C)(C)O)nc(OC[C@H](N)c3ccccc3)cc21 | 4.13% | 6.27% | 3.05% | 5.91% | 6.74% | 1.23% | -4.26% | 0.7% | 3.88% | 0.42%
COC(=O)Nc1nc2ccc(Oc3ccc(NC(=O)Nc4cccc(Cl)c4)cc3)cc2[nH]1 | 0.56% | -0.16% | 1.83% | 17.1% | 44.7% | 2.25% | 7.76% | 0.12% | -0.32% | 15.6%
COc1ccc2[nH]c3c4[nH]c5ccc(OC)cc5c4c4c(c3c2c1)C(=O)NC4=O | 10.5% | 6.89% | 31% | 1.36% | 5% | 63.6% | 89% | 5.57% | 16% | 3.47%
CNC(=O)c1cncc(/C=C/c2ccccc2Cl)c1 | 0.31% | 2.56% | 10.2% | -0.85% | 4.09% | 2.57% | 27.7% | 0.2% | 5.7% | -5.21%
COC(=O)c1sc(-n2cnc3cc(OC)c(OC)cc32)cc1OCc1ccccc1C(F)(F)F | 1.09% | 3.18% | 6.98% | 4.13% | 14.3% | 8.49% | 4.49% | 0.92% | 5.56% | 3.76%
CC(C)COC(=O)c1ccc2c(c1)/C(=C/Nc1ccc(S(N)(=O)=O)cc1)C(=O)N2 | -2.67% | 0.3% | 6.56% | 0.75% | 7.91% | -3.82% | 5.07% | -0.91% | 0.01% | 2.03%
CNC(=O)c1cc(-c2ccc(F)cc2)cc(-c2ccc(S(=O)(=O)N3CCCC3)cc2)c1N | 0.73% | 2.93% | 3.29% | 2.3% | 2.3% | 2.65% | 2.41% | 0.47% | 1.54% | 1.97%
Cc1ccc2c(-c3ccnc(Nc4ccccc4)n3)c(-c3ccc(F)cc3)nn2n1 | -4.62% | 10.6% | 38.1% | 3.44% | 17.5% | 3.52% | 14.2% | 1.74% | 7.9% | 9%
O=C(O[C@H]1CN[C@H](C#Cc2cc3ncnc(Nc4ccc(Cc5ccccc5)cc4)c3s2)C1)N1CCOCC1 | -3.86% | -0.07% | 4.05% | -0.43% | 2.3% | 0.66% | 5.45% | 0.74% | 0.96% | 1.4%
COc1ccc(CNC(=O)c2ccc(-c3cc(-c4nnc(C)o4)ccc3C)cc2)cc1 | 0.6% | 2.72% | 3.52% | 3.37% | 8.26% | 6.31% | 16% | 3.84% | 6% | -2.81%
CCCN1CCC(c2ccc(Nc3nc(Nc4cc(F)ccc4C(N)=O)c4cc[nH]c4n3)c(OC)c2)CC1 | 73.4% | 2.15% | 7.76% | 2.84% | 4.59% | 46.4% | 92.8% | 5.57% | 44.3% | 1.74%
Cc1cccc(Nc2ncc(-c3ccccc3)o2)c1 | 2.98% | 6.33% | 4.84% | 5.06% | 4.9% | 1.78% | 4.17% | 1.1% | 3.4% | 0.19%
CC(C)(CO)CNC(=O)c1ccc2c(c1)/C(=N/Nc1ccc(S(N)(=O)=O)cc1)C(=O)N2 | -2.05% | 0.59% | 5.32% | -0.74% | 0.79% | 0.66% | 10.3% | -0.56% | 0.03% | 1.4%
NS(=O)(=O)c1ccc(Nc2ncc(-c3ccccc3)o2)cc1 | -1.05% | 4.68% | 7.4% | 2.1% | 2.98% | 4.37% | 18.5% | 1.26% | 3.09% | 5.28%

Structure (SMILES) | inhibition [1] | inhibition [2] | inhibition [3] | inhibition [4] | inhibition [5] | inhibition [6] | inhibition [7] | inhibition [8] | inhibition [9] | inhibition [10]
NS(=O)(=O)c1ccc(N/N=C2\C(=O)Nc3ccc4ncccc4c32)cc1 | 22.4% | 8.53% | 38.3% | 5.02% | 11.5% | 14.6% | 56.8% | 1.85% | 8.38% | 6.88%
COc1cc(/C=N/Nc2ncnc3[nH]ncc23)ccc1O | 14.2% | 8.19% | 38.6% | 2.16% | 9.2% | 4.02% | 18.9% | 1.76% | 8.52% | 2.3%
CS(=O)(=O)CCNCc1coc(-c2ccc3ncnc(Nc4ccc(OCc5ccccc5)cc4)c3c2)c1 | 3.66% | 4.07% | 6.39% | 3.15% | 4.19% | 4.53% | 7.58% | 1.22% | 2.21% | 1.72%
COc1cccc(-c2c[nH]c3c(N/N=C/c4ccncc4)ncnc23)c1 | 4.79% | 3.87% | 16.5% | 4.98% | 27.5% | 10% | 41.7% | 1.63% | 15.3% | 6.49%
[O-][S+]1CCN(Cc2ccc(-c3ccc4ncnc(Nc5ccc(OCc6cccc(F)c6)c(Cl)c5)c4c3)o2)CC1 | 0.31% | 2.12% | 4.55% | 3.66% | 5.42% | 2.94% | 11.7% | 1.61% | 1.32% | 3.52%
CS(=O)(=O)CCNCc1ccc(-c2ccc3ncnc(Nc4ccc(OCc5ccccc5)c(C(F)(F)F)c4)c3c2)o1 | -5.62% | 0.36% | 3.4% | 0.1% | 4.31% | 1.84% | 9.92% | 0.97% | 1.65% | 2%
CN(C)CCOc1ccc(-c2nc(-c3ccncc3)c(-c3ccc4c(c3)CC/C4=N\O)[nH]2)cc1 | -0.9% | 4.78% | 5.79% | 2.29% | 11.9% | 2.5% | 10.2% | 1.21% | 2.51% | 2.02%
c1cc(-c2cnn3nc(N4CCOCC4)ccc23)nc(NC2CC2)n1 | -2.21% | 5.06% | 8.36% | 0.4% | 5.76% | 4.07% | 17.8% | 1.19% | 0.94% | 4.16%
Nc1ncc(-c2cccc(S(N)(=O)=O)c2)c2scc(-c3ccc(F)c(Cl)c3)c12 | -4.44% | 25.8% | 75.2% | 2.99% | 11.1% | 6.81% | 36% | 5.03% | 36.6% | 1.33%
CCn1cc(-c2ccnc3[nH]ccc23)c(-c2cccc(NC(=O)Nc3ccc(OCc4ccccc4)cc3)c2)n1 | -2.75% | -0.28% | 0.98% | -0.17% | 6.2% | 1.05% | 11.2% | -0.68% | 2.63% | -1.48%
Nc1nc(-c2cccc(Cl)c2)c(-c2ccc3ncccc3n2)s1 | -0.99% | 5.56% | 5.26% | 4.2% | 5.76% | 3.08% | 11.5% | 3.52% | 2.83% | 2.32%
CCCN(CCS(C)(=O)=O)Cc1ccc(-c2ccc3ncnc(Nc4ccc(OCc5cccc(F)c5)c(Cl)c4)c3c2)o1 | 1.17% | 2.93% | 4.68% | 1.56% | 6.25% | 1.24% | 12% | 0.32% | 1.4% | 2.55%
Clc1ccc(-c2nn3ncccc3c2-c2ccnc(Nc3ccccc3)n2)cc1 | 2.04% | 2.78% | 15.2% | 3.84% | 18.5% | -6.06% | 11.2% | 0.77% | 4.09% | 3.46%
COc1ccc2c(-c3ccnc(Nc4cccc(OC(F)(F)F)c4)n3)cnn2n1 | -3.35% | 6.32% | 11.9% | 1.4% | 4.58% | 9.21% | 45% | 1.32% | 3.83% | 4.63%
COc1cc(Nc2nccc(Nc3ccc4c(C)n[nH]c4c3)n2)cc(OC)c1OC | 42.8% | 23.6% | 63.1% | 8.4% | 49.8% | 43% | 77.3% | 10.1% | 52.9% | 12.2%
Cc1cccc2c1NC(=O)/C2=N\Nc1ccc(S(N)(=O)=O)cc1 | -1.74% | 5.22% | 7.22% | 1.65% | 1.24% | 2.15% | 5.82% | 1.06% | 1.59% | 4.96%
